Inconclusive results are not listed. A call without a number means that no potency is given here. Some compounds were tested as several samples or in several runs, with calls that do not always agree. Active and inactive are the calls of the source. Calls come from the whole dose curve; as a rule, active = well fitted cell-killing curve with a large enough effect in the repeat runs; inconclusive = weak or mixed curves, or effect the other way; inactive = flat fitted curve, though single readings scatter.
Potency is the fitted concentration of half-maximal effect.

The test can be described thus: qHTS assay to identify small molecule agonists of the TGF-beta/Smad signaling pathway - cell viability counter screen (AID 1346829). Note: nearly all actives have a fitted effect of over 45% in size. Particulars: SBE-bla HEK293T viability, CellTiter-Glo luminescence, 5 h; series mostly up to 76.8 µM. The source says:
National Center for Advancing Translational Sciences [NCATS]
NIH Chemical Genomics Center [NCGC]
U.S. Environmental Protection Agency [EPA]
National Institutes of Environmental Health Sciences [NIEHS]
National Toxicology Program [NTP]
U.S. Food and Drug Administration [FDA]
Transforming growth factor beta (TGF-beta) superfamily consists of a large number of structurally related dimeric proteins that act as hormones or local mediators in regulating a wide range of biological functions. This superfamily includes TGF-betas themselves, the bone morphogenetic proteins (BMPs) and the activins. These ligands induce oligomerization of serine/threonine receptor kinases and phosphorylate the cytoplasmic signaling molecules of Smad protein family. CellSensor SBE-bla HEK 293T cell line (Life Technologies, Carlsbad, CA), responsive to TGF-beta was used to screen Tox21 10K compound library for identification of agonists/antagonists of the Smad signaling pathway. This cell line contains a beta-lactamase reporter gene under control of the Smad binding element (SBE) stably integrated into HEK 293T cells. Also cytotoxicity of the compounds was tested in parallel by measuring the cell viability using CellTiter-Glo assay system in the same wells.
Tox21 Assay Protocol Summary:
SBE-bla HEK 293T cells were dispensed at 4,000/well in 6 uL of assay medium into black wall/clear-bottom 1536-well plates using a Multidrop Combi (ThermoFisher Scientific, Waltham, MA) dispenser. After the assay plates were incubated at 37 C and 5% CO2 for an overnight, 23 nL of compounds dissolved in DMSO, positive controls or DMSO only was transferred to the assay plate by a Pintool station (Kalypsys, San Diego, CA). The assay plates were incubated at 37 C and 5% CO2 for 5 hr. One uL of LiveBLAzer B/G FRET substrate (Life Technologies) was added using a Flying Reagent Dispenser (FRD, Aurora Discovery, San Diego, CA) and the plates were incubated at room temperature for 2 hr. Fluorescence intensity (405 nm excitation, 460 nm and 530 nm emissions) was measured using an Envision plate reader (PerkinElmer, Shelton, CT). For cytotoxicity read, 4 uL of CellTiter-Glo reagent (Promega Corporation, Madison, WI) was added to each well of the assay plates using FRD. After 30min incubation at room temperature, the luminescence intensity was measured using ViewLux plate reader (PerkinElmer).
In general terms: qHTS replaces the single test concentration by a dilution series.
Regarding `CC(C)(C)C(=O)CCl`, the Potency entry was “inactive”. The entry for `Cc1cc(O)ccc1Cl` is “inactive”; for `Cc1ccc(N=C=O)cc1N=C=O` it is “inactive”; for `N#Cc1ccccn1` it is “inactive”. Consider `Cc1ccccc1N`, for which the Potency result is “inactive”. Turning to `Cc1ccc(N)cc1`, the Potency entry is “inactive”. On to `CCNc1nc(Cl)nc(NC(C)C)n1`, for which the Potency result is “inactive”. For `COC(C)(C)CCCC(C)C/C=C/C(C)=C/C(=O)OC(C)C` (stereo not given) the value was “inactive”; for `OCC(O)CCl` (stereo not given), “inactive”. For `CC(=O)C1CCOC1=O` (stereo not given), the Potency result is “inactive”. On to `CCOc1ccc(N)cc1`, for which the Potency entry is “inactive”. `CN(C)C(=O)C(c1ccccc1)c1ccccc1`: the Potency entry was “inactive”. Consider `[N-]=[N+]=CC(=O)OC[C@H](N)C(=O)O`, for which the Potency entry is “inactive”.

Consider `Cc1cccc(N)c1`, for which the Potency entry is “inactive”. For `O=C(O)COc1ccccc1` the value was “inactive”. For `CC[N+](=O)[O-]` the value was “inactive”. The entry for `C[C@H]1C(=O)O[C@@H]2CCN3CC=C(COC(=O)[C@](C)(O)[C@]1(C)O)[C@H]23` is “inactive”; for `C=CCN=C=S` it is “inactive”; for `C=C(C)C(=O)OCC(CC)CCCC` (stereo not given) it is “inactive”. As to `OC[C@@H](O)[C@H]1O[C@@H]2O[C@H](C(Cl)(Cl)Cl)O[C@@H]2[C@H]1O`, the Potency entry is “inactive”. With `CC(=O)/C=C/c1ccccc1`, the Potency result was “inactive”.

With `CN1C(=O)CCS(=O)(=O)C1c1ccc(Cl)cc1` (stereo not given), the Potency result is “inactive”. For `Clc1cnc(Oc2ccc(Oc3ncc(Cl)cc3Cl)cc2)c(Cl)c1` the value was “inactive”; for `OCc1ccco1`, “inactive”.

Take `CNC(=O)O/N=C/C(C)(C)S(C)=O` (stereo not given): the Potency was 24.9 µM (active) and inactive. For `Nc1ccc(N)cc1` the value was “inactive”; for `Cc1cccc(C)c1N`, “inactive”; for `O=[N+]([O-])c1ccc(Cl)cc1`, “inactive”. For `CC12CC1(C)C(=O)N(c1cc(Cl)cc(Cl)c1)C2=O` (stereo not given), the Potency result was “inactive”. For `N#Cc1cccc(C#N)c1` the value was “inactive”; for `CCSC(=O)N1CCCCCC1`, “inactive”; for `CCCCCCCCCCCCCCCCCC(=O)O`, “inactive”. The entry for `Cc1cccc(N)c1C` is “inactive”; for `CNc1cnn(-c2cccc(C(F)(F)F)c2)c(=O)c1Cl` it is “inactive”; for `Cl/C=C/Cl` it is “inactive”.

As for `O=C(O)CCCc1ccc(N(CCCl)CCCl)cc1`, the Potency entry is “inactive”. The entry for `Sc1ccccc1` is “inactive”. The entry for `FC(F)(F)c1ccc(Cl)cc1` is “inactive”.

For `ClCCOCCCl`, the Potency entry is “inactive”. The entry for `O=C(O)c1cc(Oc2ccc(C(F)(F)F)cc2Cl)ccc1[N+](=O)[O-]` is “inactive”.

The record behind these values is PubChem BioAssay (Tox21).
